Common to all, as to details: concentration: 10 µM; 24 h
Experiment [1] has as its system HCC1569. The experiment can be described thus: cell number relative to DMSO (% of DMSO); higher = more cells (less growth inhibition / toxicity). The essentials:
(§1)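 Cell number or H1.0 nuclear intensity appears as percent of the plate control, based on the median of replicates. Measurements came from HCC1569 and TDF cells exposed in triplicate to compounds at 10 µM for 24 h at 37 °C, then imaged in six fields per well at ×10. Positional effects were smoothed out of HCC1569 values.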

Experiment [2] concerns TDF. The experiment is described as above. The gist of the method:
as §1

Experiment [3] has as its system TDF. In words: H1.0 immunofluorescence intensity relative to DMSO (% of DMSO); higher = stronger H1.0 induction, active = 120 or more. The gist of the method: as §1
The test system of experiment [4] is HCC1569. The experiment can be described thus: H1.0 immunofluorescence intensity relative to DMSO (% of DMSO); higher = stronger H1.0 induction, active = 140 or more. The essentials:
as §1
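Wherever H1.0 immunofluorescence intensity relative to DMSO is given: TDF is a line of transformed human dermal fibroblasts of mesenchymal origin.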
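Wherever cell number relative to DMSO is given: TDF denotes transformed human dermal fibroblasts of mesenchymal origin.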

Turning to `Br.COC1CC=C2CCN3CCC4=C(CC(=O)OC4)C23C1` (stereo not drawn) [Dihydro-beta-erythroidine hydrobromide], the cell number worked out at 104 in the experiment with HCC1569 [1] and 98.2 in the experiment with TDF [2]. Moreover, the results for the H1.0 immunofluorescence intensity with TDF [3] and in the experiment with HCC1569 [4] were 91.6 (inactive) and 93.8 (inactive), respectively.

For the molecule `C[C@]12CC[C@@H](O)C[C@@H]1CC[C@@H]1[C@@H]2CC[C@]2(C)[C@@H](O)CC[C@@H]12` [5alpha-Androstane-3alpha,17beta-diol], the results for the cell number with HCC1569 [1] and with TDF [2] were 103 and 104, respectively. The H1.0 immunofluorescence intensity is 97.3 (inactive) in the experiment with TDF [3] and 88.8 (inactive) in the experiment with HCC1569 [4].

With `CC1CCC2(NC1)OC1CC3C4CC=C5CC(O)CCC5(C)C4CCC3(C)C1C2C` (configuration not stated) [Solasodine], the cell number amounted to 102 in the experiment on HCC1569 [1] and 97.4 in the experiment on TDF [2]. Besides, the H1.0 immunofluorescence intensity with TDF [3] was 100 (inactive); with HCC1569 [4] it was 89.2 (inactive).

As for `CCN(CC)C(=O)NC1C=C2c3cccc4[nH]cc(c34)CC2N(C)C1.O=C(O)C=CC(=O)O` (stereo not drawn) [R(+)-Lisuride hydrogen maleate], the cell number with HCC1569 [1] was found to be 103; with TDF [2] it was 117. Besides, the H1.0 immunofluorescence intensity is 91.4 (inactive) with TDF [3] and 92.7 (inactive) with HCC1569 [4].

For the molecule `Cl.Cl.Clc1cccc(N2CCNCC2)c1` [1-(3-Chlorophenyl)piperazine dihydrochloride], the cell number in the experiment on HCC1569 [1] is 83.5; with TDF [2] it was 87.5. For the same molecule, the H1.0 immunofluorescence intensity is 105 (inactive) with TDF [3] and 100 (inactive) in the experiment on HCC1569 [4].

As to `Cc1sc2ccccc2c1CC1=NCCN1.O=C(O)C(=O)O` [Benazoline oxalate], the cell number with HCC1569 [1] amounted to 104; in the experiment with TDF [2] it was 106. Also, the H1.0 immunofluorescence intensity in the experiment on TDF [3] is 92 (inactive); in the experiment with HCC1569 [4], 81.1 (inactive).

On to `CC(C)(O)C1C2OC(=O)C1C1(O)CC3OC34C(=O)OC2C14C` (configuration not stated) [Picrotonin], for which the results for the cell number in the experiment on HCC1569 [1] and in the experiment on TDF [2] were 99.4 and 100, respectively. Moreover, the figures for the H1.0 immunofluorescence intensity in the experiment with TDF [3] and in the experiment with HCC1569 [4] were 97.2 (inactive) and 82.5 (inactive), respectively.

For `CN1C2CCC1CC(OC(=O)C(CO)c1ccccc1)C2` (configuration not stated) [Atropine], the cell number in the experiment on HCC1569 [1] worked out at 104; in the experiment on TDF [2], 110. The H1.0 immunofluorescence intensity in the experiment on TDF [3] is 93.7 (inactive); in the experiment on HCC1569 [4], 107 (inactive).

Source of the values: the supplement of paper PMC7156485.
